The campaign covered roughly 350,000 compounds. About 2,100 (0.6%) were called active. The entries come from a sample that favours actives as a whole. Values without a mark were called inactive.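 How the source made its calls: active means inhibition of the ligand-induced calcium signal above about 50% at the single tested concentration (limit read from the data); inactive means the rest.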

The experiment is described as follows: blockers of CRF-evoked CRF-R2/CRF-BP calcium response – cell-based, HEK293, calcium dye fluorescence, uHTS, primary screen (AID 588475). As to conditions: CRF-induced calcium fluorescence, at 11.8 µM, active compounds read high.
Take `FC(F)(F)c1cc(-c2ccco2)nc(NCc2ccc(Cl)cc2)n1`: the inhibition (as a rule, the drop in the measured response relative to a control, in per cent) is -24.6%.
The value for `Cc1cc2c(cc1C)NC(c1ccccn1)C1=C(CC(C)(C)CC1=O)N2` (stereo not drawn) was 7.43%; that for `CC(CO)(CO)NC(=O)c1ccc(=O)[nH]n1` was 2.66%; that for `CC1Cc2ccccc2N1C(=O)Cn1cnc2ccccc2c1=O` (stereo not drawn) was 0.2%.
The value for `CCc1nn(CC(=O)N2CCN(c3cc(C)ccc3C)CC2)c(=O)c2cc3occc3n12` was 3.13%.
As for `Cc1nc2ccc(NC(=O)c3cccc(S(=O)(=O)N4CCOCC4)c3)cc2s1`, the figure is 116% (active); as for `CC(C)c1cc(C(=O)N(C)C2CCCN(Cc3ccccc3F)C2)n(C)n1` (stereo not drawn), -12.1%; as for `CC(O)c1ccc(OCCN(C)c2ccccn2)cc1` (stereo not drawn), -5.71%.
As for `C/C(=N\Nc1ccccc1)c1cccs1`, the inhibition was -0.14%.
On to `CC1C(=O)Nc2ccccc2N1C(=O)c1ccc(F)cc1F` (stereo not drawn), for which the inhibition was 16%.
The value for `Cc1ccc(S(=O)(=O)NC(=O)c2cccc(C)c2)cc1` was -9.88%.
Regarding `O=C(NCCCN1CCOCC1)c1ccccc1NS(=O)(=O)c1ccc(Br)cc1`, the inhibition is 1.32%.
As for `CCCN(CCc1ccccc1)C1CCc2c(O)cccc2C1` (stereo not drawn), the inhibition was -13%.
The value for `COc1ccc(N=C2C=CC(=O)O2)cc1` was 11.2%.
The value for `Cc1cc(OC(=O)c2ccc(Cl)cc2)cc(=O)n1C` was 11.4%; that for `Cc1ccccc1N1CCN(C2CCCN(C(=O)c3cn4c(C)cccc4n3)C2)CC1` (stereo not drawn) was 53.6% (active).
As for `O=C1N=C(N2CCc3ccccc3C2)S/C1=C\c1ccc(O)cc1`, the figure is 16.8%; as for `CC(C)CCOc1ccc(C(=O)Nc2cc(S(=O)(=O)N3CCOCC3)ccc2N2CCOCC2)cc1`, 19.1%.
On to `COC(=O)c1ccc(/C=C2/C(=O)Oc3ccccc32)cc1`, for which the inhibition was 1.02%.
Regarding `O=C(NNC(=S)NCCCN1CCOCC1)c1ccncc1`, the inhibition is 1.88%.
As for `O[C@H]1CN(Cc2cccs2)[C@@H](c2ccc(Cl)cc2)C[C@@H]1n1cc(C2CC2)nn1`, the figure is -16.1%; as for `N=C1C(c2nc3ccccc3s2)=C(O)CN1NC(=O)c1ccc([N+](=O)[O-])cc1`, 18.1%.
The value for `Cc1cc(C)c2nc3nc(C)cc(C)c3c(N)c2c1` was 90.7% (active); that for `Cc1cc(NC(=O)CN2C(=O)NC(CCc3ccccc3)C2=O)no1` (stereo not drawn) was 5.91%.
With `C=C(C)CNC(=S)N/N=C/c1ccccc1OCC(=O)O`, the inhibition is -10.5%.
The value for `CCCN1C2=C(C(=O)CCC2)C(c2ccc(O)c(Br)c2)C2=C1CCCC2=O` was -18.3%; that for `Cc1ccc(/C=N/NC(=S)Nc2cccc(S(=O)(=O)N(C)C)c2)o1` was 82.9% (active); that for `COCCCNC(=O)c1ccc(CNS(=O)(=O)c2ccc(NC(C)=O)cc2)cc1` was -2.43%.
As for `Cc1cc([N+](=O)[O-])ccc1NCc1cccc([N+](=O)[O-])c1`, the figure is 34.2%.
The value for `CCOCC(=O)Nc1ncc(S(=O)(=O)c2ccc([N+](=O)[O-])cc2)s1` was -6.17%; that for `CCOc1cccc(=O)c2c(C)n(CC3CCCO3)c(C)c12` (stereo not drawn) was -12.3%.
With `O=C(CN1CCOC1=O)N1CCCC(Nc2ccc(F)c(F)c2)C1` (stereo not drawn), the inhibition is 0.32%.
The value for `S=C(NCc1cccs1)Nc1ccc(Cl)cc1` was 8.34%; that for `C=CCNC(=S)N/N=C/c1ccc(OCc2ccccc2)cc1` was 95.3% (active).
The value for `COc1ccc(C(=O)NCCNc2ccc([N+](=O)[O-])cn2)cc1` was 3.69%; that for `Cc1cc(C(=O)OCC(=O)Nc2nccs2)c2ccccc2n1` was 8.78%; that for `Cc1nn2c3ccccc3nc2n(C)c1=O` was 83.2% (active).
The value for `COCCCNC(=O)C1CCC(CNS(=O)(=O)c2ccc(OC)cc2)CC1` (stereo not drawn) was 5.65%.
Regarding `COc1ccc(Cn2c(O)c(/C=C3/C=CC=N3)c(=O)[nH]c2=O)cc1`, the inhibition was 0.93%.
As for `CN1CCN(C(=O)c2cnn(-c3ccccc3)c2NC(=O)c2ccc([N+](=O)[O-])cc2)CC1`, the inhibition was 1.78%.
As for `Cc1cccc(OCCC(=O)Nc2cc(S(=O)(=O)N3CCCCC3)ccc2N2CCOCC2)c1`, the inhibition was -1.67%.
As for `O=C(N[C@H]1C/C=C\C(c2cccc(F)c2)N(Cc2ccccc2)C(=O)C1)OCC1c2ccccc2-c2ccccc21` (stereo partly drawn), the figure is 98.1% (active); as for `COc1cccc(OC)c1C(=O)N1CCN(Cc2ccccc2F)CC1`, 24.1%.
As to `COc1ccc(Cl)cc1C(=O)OCC(=O)NCc1cccs1`, the inhibition is -4.93%.
The value for `Cc1ccc(/C=N/NC(=S)NC2CCCCC2)o1` was -28.4%; that for `O=C(COc1ccc(NC(=O)c2ccccc2[N+](=O)[O-])cc1)c1ccc(F)cc1` was 20.8%.
The value for `COCCn1c(C)cc(C(=O)CSc2nc3ccccc3c(=O)n2C(C)COC)c1C` (stereo not drawn) was 25.5%.
The value for `CC(=O)n1cc([C@H]2C=C(C(=O)N3CCOCC3)O[C@@H](OCc3ccc(CO)cc3)C2)c2ccccc21` was -5.43%; that for `O=C1/C(=C/c2cccs2)CCc2ccccc21` was -1.09%; that for `COc1ccc(/C=C/C(=O)Nc2c(C)nn(C)c2C)cc1COc1ccc(Br)cc1` was 60.5% (active).
Take `CCCC(O)(CCC)C(=O)NN(C(=O)CCl)c1cccc(C)c1`: the inhibition is 4.46%.
As for `O=C1CCC(CCC(=O)N2CCCC(C(=O)c3ccc(Cl)cc3)C2)=NN1` (stereo not drawn), the figure is -7.3%; as for `Cc1cc(=O)n2nc(N3CCC(C(=O)Nc4c(F)c(F)c(F)c(F)c4F)CC3)sc2n1`, 88.8% (active).
As for `CC1CCN(C(=O)/C(=C\c2ccccc2)NC(=O)c2ccccc2)CC1`, the figure is 8.16%.
The value for `Cc1ccc(NC(=O)Cn2sc3ccccc3c2=O)cc1` was 3.99%; that for `Cc1nc2sc(C(c3ccco3)N3CCC4(CC3)OCCO4)c(O)n2n1` (stereo not drawn) was 11.4%.
On to `CCOC(=O)C(C)N(c1ccccc1Cl)S(C)(=O)=O` (stereo not drawn), for which the inhibition was -3.83%.
The value for `O=C(N[C@@H]1C/C=C\C[C@@H](CC(=O)N(CCO)Cc2ccccc2)C(=O)N[C@H](Cc2ccccc2)COC1=O)OCC1c2ccccc2-c2ccccc21` was 1.02%.
As for `Cc1ccc(C)c(C(=O)COC(=O)Cn2[nH]c(=O)c3ccccc3c2=O)c1`, the figure is 6.49%; as for `Cc1cc(C)c2c(=O)[nH]c(SCC(=O)Nc3ccc(Br)cc3)nc2n1`, -6.59%; as for `Fc1ccccc1CNC(=S)Nc1ccc(Cl)cc1`, 66% (active).
As for `CCCCCCNC(=O)O[C@]12C[C@@H](C(=O)OC)[C@@H](C(=O)OC)C[C@@]1(O)CN(S(=O)(=O)c1ccc(C)cc1)C2`, the figure is -0.13%; as for `CC(C)OP(=O)(OC(C)C)C(Nc1ccccc1)c1cccc([N+](=O)[O-])c1` (stereo not drawn), -23.4%; as for `CCCNS(=O)(=O)c1ccc(CCC(=O)N2CCCC2)cc1`, 0.99%.
In the case of `CCCOc1cccc(C(=O)Nc2nnn(CCC)n2)c1`, the inhibition is -20.2%.
As for `COCc1cc(=O)[nH]c(SC)n1`, the figure is 9.17%.
The value for `COc1ccccc1C1=CC(=O)CCC1` was 9.84%; that for `Cc1nc2c(C(=O)NCc3ccc4c(c3)OCO4)c[nH]n2c(=O)c1Cc1ccccc1F` was 53.2% (active).
The value for `COc1ccc2[nH]c(=O)c(CN(Cc3cccnc3)S(=O)(=O)c3ccccc3F)cc2c1` was -7.64%; that for `O=C(CSc1nc(-c2ccccc2)cs1)Nc1cccc([N+](=O)[O-])c1` was 27.9%; that for `O=C(NCc1ccncc1)c1cccc(NS(=O)(=O)c2ccc(F)c(F)c2)c1` was -1.96%.
For the compound `CCc1c(C)nc(N)n2c(SCC(=O)NC3CCCCC3)nnc12`, the inhibition is -4.43%.
`COC(=O)c1nc2n(n1)C(c1ccc([N+](=O)[O-])cc1)C(C(=O)Nc1ccc(Cl)cc1)=C(C)N2` (stereo not drawn): the inhibition was 56.3% (active).
For `O=C(CCS(=O)(=O)c1ccc(Br)cc1)NCCc1ccc(Cl)cc1`, the inhibition is -3.71%.
The value for `COc1ccc(OC)c(S(=O)(=O)Nc2c(C)nn(C)c2C)c1` was 6.33%.
The value for `COC(=O)c1ccc(CN2C(=O)NC(c3ccccc3)(c3ccccc3)C2=O)o1` was 0.1%; that for `COc1ccc(CCN=C2SCC(=O)N2Cc2ccccc2)cc1OC` was 7.2%; that for `CN(C)CCN(C(=O)C1=COCCO1)c1nc2ccc(Cl)cc2s1` was -9.68%.
As for `Cc1ccc(C(=O)Nc2nnc(C3=COCCO3)o2)cc1C`, the figure is 51.4% (active).
On to `Cc1cccc(N2Cc3ccccc3C2=NC(=O)c2ccc(Cl)nc2)c1`, for which the inhibition was -4.54%.
The value for `NC1=NC(=O)S/C1=C\c1ccc(O)cc1` was 51% (active); that for `CCCc1nc2c(C)cc(-c3nc4ccccc4n3C)cc2n1Cc1ccc(-c2ccccc2C(=O)O)cc1` was 17.1%.
With `Cc1nn(-c2ccccc2)c(Cl)c1/C=N/NC(=O)c1nn(C)cc1[N+](=O)[O-]`, the inhibition was 15.5%.
The value for `Cc1[nH]n(-c2cccc(Cl)c2)c(=O)c1-c1ccc(Cl)cc1` was 50.6% (active).
The value for `CCc1nnc(NC(=O)CSc2nc(SC)ns2)s1` was -5.79%; that for `O=C(Nc1ccc(Br)cc1)c1cc(S(=O)(=O)Nc2ccccn2)ccc1Cl` was -2.82%.
As to `CC(C)(C)NC(=O)Cn1cnc([N+](=O)[O-])n1`, the inhibition is 4.8%.
As for `CCOc1ccc(NC(=O)CCC(=O)NNC(=O)NC2CCCCC2)cc1`, the inhibition is 9.93%.
Consider `Cc1ccc(NS(=O)(=O)c2ccc(C(C)C)cc2)cc1S(=O)(=O)N1CCOCC1`, for which the inhibition is -10.7%.
The value for `CCOc1ccc(NC(=S)NC(=O)/C=C/c2ccc(OC)cc2)c([N+](=O)[O-])c1` was -8%.
As for `Cc1cccc(CSc2nc3c(c(=O)n2C)SCC3)c1`, the figure is 59.8% (active); as for `CCOC(=O)/C(C#N)=C\c1c(C)cc(C)c(COC(C)=O)c1C`, 3.93%; as for `CCc1ccc(N2CC(C(=O)N3CCCCCC3)CC2=O)cc1` (stereo not drawn), -21.4%.
As to `O=C(O)CSCC(=O)Nc1ccc(C(F)(F)F)cc1`, the inhibition was -14.8%.
`COCC(C)n1c(SCC(=O)NC2CCCCC2C)nc2ccccc2c1=O` (stereo not drawn): the inhibition was 6.09%.
The value for `CNC(=O)C[C@H]1C(=O)N(Cc2ccccc2)C[C@@H]1CSC` was -10.7%; that for `O=C1c2cccc3c([N+](=O)[O-])ccc(c23)C(=O)N1CC1CCCO1` (stereo not drawn) was 87.2% (active); that for `Cc1ccsc1/C=N/NC(=O)Cc1cc(=O)[nH][nH]1` was 14.1%.
